Molecules are shown by their SMILES. The campaign covered roughly 290,000 compounds. About 27,000 (9.3%) were called active. Shown is part of a subset that was picked to be rich in actives. A number with no mark means an inactive call. No stated cut-off is given here; in the data, active means inhibition mostly above about 28% (no sharp cut-off); inactive means mostly below about 43%.

This experiment in a line: A qHTS for Small Molecule Inhibitors of Shiga Toxin. Further: 0% is about no effect. As to conditions: Vero cells, Shiga toxin protein synthesis inhibition reporter; at 38.7 µM, active compounds read high. For orientation: qHTS replaces the single test concentration by a dilution series.
For the compound `CN=C1S/C(=C\c2c(OC)cc(OC)cc2OC)C(=O)N1C`, the inhibition – broadly, the drop in the measured response relative to a control, in per cent – is -8.5%.
For the compound `CC(C)(C)C(=O)OCc1nc(-c2ccc(O)c(O)c2)cs1`, the inhibition was 27.1%.
For `COC(=O)c1ccc(/C=C2/C(=O)Oc3ccccc32)cc1` the value was -14%; for `COCc1cc(=O)oc2cc(NS(=O)(=O)c3ccc(C)cc3)ccc12`, 7.5%.
For `COc1ccc(N(C(=O)CNC(=O)c2ccco2)C(C(=O)NCC2CCCO2)c2ccccc2)cc1Cl` (configuration not stated), the inhibition was 15.8%.
The value for `CCOc1cc(/C=N/NC(=O)CN2CCCCC2)ccc1O` was -8.43%.
Turning to `CCc1nc2cccnc2n1-c1ccc(C(=O)O)cc1`, the inhibition is -6.32%.
For `Cc1ccc(S(=O)(=O)NC2CCCCCC2)cc1C(N)=O` the value was -3.95%.
As to `CC(C)(C)C(=O)c1cnc(Nc2ccccc2)s1`, the inhibition was 87% (active).
The value for `O=C(CSCc1cccs1)N1CCCC1` was 55.4% (active); that for `Cc1ccc(N(Cc2ccccc2O)C(=O)c2ccccc2F)cc1` was -2.19%.
On to `O=C(NCCCc1ccccc1)C(=O)c1c[nH]c2ccccc12`, for which the inhibition is 34.9%.
As to `Cn1c(SCc2nc3ccccc3s2)nnc1-c1ccc2c(c1)OCO2`, the inhibition was 59% (active).
Turning to `CC(=O)Oc1cccc(C(=O)Nc2ccccc2NC(=O)c2cccc(OC(C)=O)c2)c1`, the inhibition was -7.51%.
For the compound `CN(C)c1ccc(/C=C/C(=O)c2ccc(C(C)(C)C)cc2)cc1[N+](=O)[O-]`, the inhibition is 27.8%.
With `Cc1ccc(C(C(=O)NC2CCCC2)N(Cc2ccco2)C(=O)CCC(=O)Nc2ccccn2)cc1` (configuration not stated), the inhibition is -14.7%.
As to `CC(C)(C)OC(=O)CNC(=O)c1[nH]cnc1C(=O)N[C@@H](Cc1ccccc1)C(=O)OCc1ccccc1`, the inhibition was 7.26%.
Take `O=C(Nc1ccn(Cc2ccccc2)n1)c1cccc(F)c1`: the inhibition is 63.4% (active).
On to `Cc1cccc(-c2nnc(SCC(=O)O)n2Cc2ccccc2)c1`, for which the inhibition is -7.35%.
Turning to `COc1ccc2ccccc2c1/C=N/NC(=O)c1cc(C)[nH]n1`, the inhibition was 7.72%.
For the compound `CN(C)/C=C(/C(=O)c1ccccc1)S(=O)(=O)c1ccc(Cl)cc1`, the inhibition was 13.2%.
For `COc1ccccc1NC(=O)C(C)OC(=O)CC1CCCC1` (configuration not stated) the value was -16.1%; for `Cc1ccc(NC(=S)Nc2ccc(F)cc2)cc1`, 27.7%; for `Cc1nnc(NC(=O)CCCOc2ccccc2)s1`, -8.1%.
As to `CC(Cc1cccs1)NCc1ccc(Cl)cc1` (configuration not stated), the inhibition is -11.1%.
For `O=C(CC1NCCNC1=O)Nc1ccc(Oc2ccccc2)cc1` (configuration not stated) the value was 61.1% (active).
For `Cn1c(=NC(=O)c2ccc3c(c2)OCCO3)sc2cc(S(C)(=O)=O)ccc21` the value was 2.16%.

The values above are taken from PubChem BioAssay AID2315 (National Center for Advancing Translational Sciences (NCATS), 2010).
